Bioassay records (PubChem BioAssay)
The list is not random: actives were taken first. Their share in the collection is about 1.7%.
PTHR1 agonist – qHTS for PTHR1 Agonists: Primary Screen; 0.075% of 410,000 active; Potency, µM (highest dose often 115 µM), for the others: at the top dose activation, actives largely listed as activators; AID 743266, 2014; HEK293 GP2 PTHR1 cells, GloSensor cAMP luminescence, 1 h; also: nearly all actives have a fitted effect of over 55% in size
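HEK-293-derived GP2 cells expressing PTHR1 and a GloSensor cAMP reporter, 3,000/well, plated overnight, given luciferin plus IBMX (each 0.5 mM as added) for 1 h at 37 °C, then compound for 1 h at 37 °C. Luminescence was read after 15 min at room temperature.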
GLP1R inv ag – qHTS of GLP-1 Receptor Inverse Agonists (Inhibition Mode); HEK293 GLP-1R CRE-luciferase, luminescence, 24 h; GLP-1R form is constitutively active; Glucagon-like peptide 1 receptor (Homo sapiens), P43220; 1.6% of 410,000 active; Potency, µM (series often up to 38.3 µM), for the others: at the highest dose activity change, negative = inhibition, actives largely listed as inhibitors; also: % is scaled to controls: 0 for no effect and ±100 for the full control effect; nearly all actives have a fitted effect of over 55% in size
Target sequence (P43220 whole entry, looked up): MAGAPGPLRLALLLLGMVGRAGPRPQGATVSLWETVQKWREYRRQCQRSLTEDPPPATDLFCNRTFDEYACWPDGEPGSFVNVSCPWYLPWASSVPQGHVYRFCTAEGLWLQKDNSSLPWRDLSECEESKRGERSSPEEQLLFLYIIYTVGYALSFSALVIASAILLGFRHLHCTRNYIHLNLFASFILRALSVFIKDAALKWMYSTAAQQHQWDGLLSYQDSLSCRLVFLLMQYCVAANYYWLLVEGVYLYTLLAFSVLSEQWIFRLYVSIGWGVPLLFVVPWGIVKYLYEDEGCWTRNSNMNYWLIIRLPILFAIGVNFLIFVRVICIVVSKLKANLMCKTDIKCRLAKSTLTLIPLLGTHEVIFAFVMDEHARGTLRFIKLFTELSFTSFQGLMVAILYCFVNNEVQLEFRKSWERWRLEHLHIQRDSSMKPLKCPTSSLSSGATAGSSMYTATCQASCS
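Inverse agonists were sought by their lowering of basal cAMP reporter luciferase output in HEK293 cells stably carrying constitutively active human GLP-1R, after 24 h compound treatment.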
HEK293 tox – qHTS of GLP-1 Receptor Inverse Agonists: Cytotox Screen | HEK293 cAMP-luciferase reporter cells, luminescence, 24 h | Potency, µM (series often up to 38.3 µM), without a hit: at the highest dose activity change, negative = inhibition, actives largely listed as inhibitors | AID 624418, 2012 | 0.13% of 410,000 active;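 also: loss of luciferase light is scored as toxicity; % is scaled to controls: 0 for no effect and ±100 for the full control effect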
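To flag toxic compounds, the library was rerun on cells for 24 hr at 37 deg C and 5% CO2. Viability-linked luminescence was captured 12 min after adding luciferase detection reagent.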
GLP1R ag – qHTS of GLP-1 Receptor Agonists | AID 624172, 2012 | HEK293 GLP-1R CRE-luciferase, luminescence, 4-6 h; cells express a hypersensitive GLP-1R form | Potency, µM (titrated, usually from 45.6 µM), for the others: at the highest dose activation, hits mostly activators | 0.007% of 380,000 active; also: % of control where 0% means no effect
An asterisk follows results filed as active; [ ] = remark or other dose. Calls follow the shape of the dose curve; as a rule, active = well fitted curve in the direction sought with a large enough effect; inconclusive = small, poorly fitted or top-dose-only effect, or another doubt; inactive = no such curve, though single readings can be large; an effect the other way counts as inactive or inconclusive. Potency is read from the fitted curve at half-maximal effect.

What do the screens show for `Cc1ccccc1CNC(=O)c1sc2ncnc(N(C)C3CCCCC3)c2c1C`?
PTHR1 agonist: -28%; GLP1R inv ag: 10%; HEK293 tox: -10%

How did CCc1ccc(C(=O)c2cn(CC(=O)Nc3ccc4c(c3)OCCO4)c3ccc(CC)cc3c2=O)cc1 do in these assays?
PTHR1 agonist: -2%; GLP1R inv ag: 4%; HEK293 tox: 4%; GLP1R ag: 1%

What do the screens show for `CCn1c(=N)n(CC(=O)c2ccc(Cl)c(Cl)c2)c2ccccc21`?
PTHR1 agonist: inactive; GLP1R inv ag: inconclusive; HEK293 tox: -26%; GLP1R ag: 15%

What do the screens show for `COc1ccc(OC)c(CNC(=O)c2ccc(Sc3ccc(Cl)cc3)c(NC(C)=O)c2)c1`?
PTHR1 agonist: -4%; GLP1R inv ag: -30%; HEK293 tox: -2%

Results for CN1CCN(c2ncnc3scc(-c4ccccc4Cl)c23)CC1 ?
PTHR1 agonist: inactive; GLP1R inv ag: 1.4µM*; HEK293 tox: 0%; GLP1R ag: -4%

What do the screens show for `COc1ccc(C(C(=O)Nc2ccc(C(C)C)cc2)N(C)C(=O)Cc2cccs2)cc1` (configuration not stated)?
PTHR1 agonist: -31%; GLP1R inv ag: 3.2µM*; HEK293 tox: -11%

How did O=C(Nc1cccc(Cl)c1)Nc1ccccc1OCc1cc(=O)n2ccccc2n1 do in these assays?
PTHR1 agonist: -20%; GLP1R inv ag: 1%; HEK293 tox: 0%

Results for CC1(CC(=O)N/N=C/c2ccc(OCc3ccc(Cl)cc3Cl)cc2)OCCCO1 ?
PTHR1 agonist: -7%[57.5 µM]; GLP1R inv ag: 8.9µM*; HEK293 tox: -22%; GLP1R ag: 5%

Results for Clc1ccc(OCCN2CCCCC2)cc1Cl ?
PTHR1 agonist: -11%; GLP1R inv ag: -27%; HEK293 tox: -6%; GLP1R ag: 8%

What do the screens show for `Cc1cccc(/C=N/Nc2ccc3ccccc3n2)c1`?
PTHR1 agonist: -49%; GLP1R inv ag: 10µM*; HEK293 tox: inconclusive; GLP1R ag: -6%

How did Cc1ccc(NS(=O)(=O)c2ccc(-n3cccn3)cc2)c(C)c1 do in these assays?
PTHR1 agonist: -13%; GLP1R inv ag: 10µM*; HEK293 tox: 11%; GLP1R ag: 3%

What do the screens show for `Cc1cc(N2CCN(C)CC2)nc2ccc(NC(=S)N3CCCCCC3)cc12`?
PTHR1 agonist: inactive; GLP1R inv ag: 11µM*; HEK293 tox: -15%; GLP1R ag: 21%

Results for CN(C)c1ccc(C(CNC(=O)COc2ccc(Cl)cc2)N2CCCC2)cc1 (configuration not stated) ?
PTHR1 agonist: inactive; GLP1R inv ag: 11µM*; HEK293 tox: -22%; GLP1R ag: 13%

How did CCN(CC)CCNC(=O)c1ccc(NC(=O)c2ccc(Cl)c(S(=O)(=O)N3CCCCCC3)c2)cc1 do in these assays?
PTHR1 agonist: -7%; GLP1R inv ag: 4µM*; HEK293 tox: inconclusive; GLP1R ag: inconclusive

Results for O=C(NCCCN1CCOCC1)c1ccc2c(=O)n(Cc3ccc(Cl)cc3)c(=S)[nH]c2c1 ?
PTHR1 agonist: inactive; GLP1R inv ag: 2µM*; HEK293 tox: 16%; GLP1R ag: 0%

Results for C=CC[C@H](CC(=O)NCCO)C(=O)N[C@H](COC(=O)[C@@H](CC=C)Cc1ccc(F)cc1)Cc1ccccc1 ?
PTHR1 agonist: inactive; GLP1R inv ag: 10µM*; HEK293 tox: inconclusive; GLP1R ag: 4%

How did O=C(Nc1sc2c(c1C(=O)NCc1cccnc1)CCCC2)c1cc(=O)c2ccccc2o1 do in these assays?
PTHR1 agonist: inactive; GLP1R inv ag: 4%; HEK293 tox: 4%

Results for C#CCOCCOCCOCCNc1nc(N2CCN(C(=O)Cn3cc(CC(C)O)nn3)CC2)nc(N2CCN(C(=O)[C@H](C)n3cc(CCC(=O)O)nn3)CC2)n1 (some centres not stated) ?
PTHR1 agonist: inactive; GLP1R inv ag: 13%; HEK293 tox: 4%; GLP1R ag: 5%

Results for CN1CCN(C(=O)CCCN2C(=O)/C(=C/c3cccc(Br)c3)SC2=S)CC1 ?
PTHR1 agonist: -8%; GLP1R inv ag: 10µM*; HEK293 tox: inconclusive; GLP1R ag: -6%

What do the screens show for `C=CC[C@H](CC(=O)NCCO)C(=O)N[C@@H](COC(=O)[C@@H](CC=C)Cc1ccc(F)cc1)Cc1ccccc1`?
PTHR1 agonist: inactive; GLP1R inv ag: -4%; HEK293 tox: 4%; GLP1R ag: -1%

Results for CCN(CC)S(=O)(=O)c1cccc(NC(=O)Nc2cccc(C(F)(F)F)c2)c1 ?
PTHR1 agonist: inactive; GLP1R inv ag: 7.9µM*; HEK293 tox: inconclusive; GLP1R ag: -9%

What do the screens show for `CCCn1nc(C(=O)Nc2nc(-c3ccccn3)cs2)c2ccccc2c1=O`?
PTHR1 agonist: -20%; GLP1R inv ag: inconclusive; HEK293 tox: 5µM*; GLP1R ag: -5%

Results for CC(NC(=O)CSc1n[nH]c(N)n1)c1ccccc1 (configuration not stated) ?
PTHR1 agonist: inactive; GLP1R inv ag: 7%; HEK293 tox: -6%; GLP1R ag: 2%

What do the screens show for `CN(C(=O)c1cccc(NC(=O)Cc2ccc(NC(=O)C3CCCN(C(=O)C4CCC4)C3)cc2)c1)C1CCCC1` (configuration not stated)?
PTHR1 agonist: -74%; GLP1R inv ag: -9%; HEK293 tox: 2%; GLP1R ag: 9%

What do the screens show for `O=C(CCn1c(=O)c2cccn2c2cccnc21)NCCCN1CCN(c2ccc(F)cc2)CC1`?
PTHR1 agonist: inactive; GLP1R inv ag: -23%; HEK293 tox: 0%; GLP1R ag: -5%

How did COc1ccc(OC)c(NC(=S)NCCC(c2ccccc2)c2ccccc2)c1 do in these assays?
PTHR1 agonist: -34%; GLP1R inv ag: 8.9µM*; HEK293 tox: -20%; GLP1R ag: 2%

How did Cc1ccc(C(OCC(O)CNCc2ccc(F)cc2)c2ccccc2)cc1 (configuration not stated) do in these assays?
PTHR1 agonist: -3%; GLP1R inv ag: 5.6µM*; HEK293 tox: inconclusive; GLP1R ag: -6%

Results for C=CCC[C@H](Cc1ccc(F)cc1)C(=O)OC[C@@H](NC(=O)[C@@H](CC=C)CC(=O)N[C@@H](CO)Cc1ccccc1)C(C)(C)C ?
PTHR1 agonist: -2%; GLP1R inv ag: inconclusive; HEK293 tox: inconclusive; GLP1R ag: -4%

Results for CSc1ccc(S(=O)(=O)N2c3ccccc3CC2C)cc1 (configuration not stated) ?
PTHR1 agonist: -62%; GLP1R inv ag: 5µM*; HEK293 tox: -7%; GLP1R ag: -4%

What do the screens show for `Cc1cccc2nc3ccccc3cc12`?
PTHR1 agonist: inactive; GLP1R inv ag: 4%; HEK293 tox: 3%; GLP1R ag: 3%

What do the screens show for `O=C(Nc1cccc(C(F)(F)F)c1)c1ccc2snnc2c1`?
PTHR1 agonist: inactive; GLP1R inv ag: 7%; HEK293 tox: -10%; GLP1R ag: -7%
